The record followed here is PubChem BioAssay (NCATS).

“And” between values parts separate entries of the source, which are not always exact repeats. Equal entries are not always repeated. Results filed as inconclusive are left out. The source made the active and inactive calls. Calls come from the whole dose curve; as a rule, active = well fitted cell-killing curve with a large enough effect; inconclusive = small, poorly fitted or top-dose-only effect, or effect the other way; inactive = no such curve, though single readings can be large or run the other way.

Test [1] in a line: Viability qHTS for spleen associated tyrosine kinase inhibitor (SYKi) naive MV4-11 cells (AID 1963823). Note: nearly all actives have a fitted effect of over 40% in size. The conditions noted are these: MV4-11 AML viability, CellTiter-Glo luminescence, 72 h; series mostly up to 45 µM. Summed up:
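SYK inhibitor-naive MV4-11 cells, 500 per well, exposed to compounds for 72 hr at 37 C, 5% CO2. Viability read as CellTiter-Glo luminescence after 10 min at room temperature.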
Background: In qHTS, concentration-response curves come from the screen itself.

Test [2] is described as follows: Viability qHTS for spleen associated tyrosine kinase inhibitor (SYKi) drug resistant MV4-11 cells (AID 1963824). Note: nearly all actives have a fitted effect of over 35% in size. The conditions noted are these: SYKi-resistant MV4-11 viability, CellTiter-Glo, 72 h; series mostly up to 45 µM. Put shortly:
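SYK-inhibitor-resistant MV4-11 AML cells were seeded at 500 per well onto compound and cultured 72 hours (37 °C, 5% CO2). CellTiter-Glo was then added, and after 10 min at room temperature, luminescence gave viability.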
Potency is the fitted concentration of half-maximal effect.

For the compound `C[C@]12C=CC(=O)C=C1CC[C@H]1[C@@H]3C[C@@H](O)[C@](O)(C(=O)CO)[C@@]3(C)C[C@H](O)[C@@]12F`, the Potency entry in test [1] and in test [2] was “inactive” in each case.

Consider `CC1(C)CC[C@]2(C(=O)O[C@@H]3O[C@H](CO[C@@H]4O[C@H](CO)[C@@H](O)[C@H](O)[C@H]4O[C@@H]4O[C@H](CO)[C@H](O)[C@H](O)[C@H]4O)[C@@H](O)[C@H](O[C@@H]4O[C@H](CO)[C@@H](O)[C@H](O)[C@H]4O)[C@H]3O)CC[C@]3(C)C(=CCC4[C@@]5(C)CC[C@H](O[C@@H]6OC[C@@H](O)[C@H](O)[C@H]6O)[C@@](C)(C(=O)O)C5CC[C@]43C)[C@@H]2C1` (some centres undefined), for which the viability (% of control) in test [1] is 76.7% [at 9.25 µM] (inactive). In test [2], the viability, % of control was 74.7% [at 9.25 µM] (inactive).

Regarding `CC(=O)c1cc2c(cc1O)OC(C)(C)C=C2`, the Potency result in test [1] and in test [2] was “inactive” in each case.

As for `Cc1cn2cc(C(=O)N(C)CCO)cc(NC3CCOc4cccc(C)c43)c2n1` (centres undefined), the Potency result in test [1] and in test [2] was “inactive” in each case.

In the case of `O=c1nc(-c2ccccn2)sc2ccccc12`, the Potency is 1.84 µM (active) in test [1] and 2.59 µM (active) in test [2].

In the case of `C=C1CCC2[C@](C)(CCC[C@@]2(C)C=O)[C@H]1CC/C(C)=C/CO` (some centres undefined), the Potency in test [1] and in test [2] was 20.6 µM (active) throughout.

Take `CS(=O)(=O)c1ccccc1N1CCN(c2nc3c(c(=O)[nH]2)CSCC3)CC1`: the Potency result in test [1] and in test [2] was “inactive” throughout.

As for `COc1ccc2[nH]c3c(c2c1)CCN[C@]31CS[C@@H]2c3c(OC(C)=O)c(C)c4c(c3[C@H](COC1=O)N1[C@@H]2[C@H]2c3c(cc(C)c(OC)c3O)C[C@@H]([C@@H]1O)N2C)OCO4`, the Potency is 0.0015 µM (active) in test [1] and 0.0011 µM (active) in test [2].

`CC(=O)C1=CCC2C3CCC4CC(O[C@@H]5O[C@H](CO)[C@@H](O[C@@H]6O[C@@H](C)[C@H](O)[C@@H](O)[C@H]6O)[C@H](O)[C@H]5O[C@@H]5O[C@H](CO)[C@@H](O)[C@H](O)[C@H]5O)CCC4(C)C3CCC12C` (some centres undefined): the Potency entry in test [1] and in test [2] was “inactive” in each case.

With `C=C1CCC2(C(=O)OC3OC(CO)C(O)C(O)C3O)CCC3(C)C(=CCC4C5(C)CCC(OC6OC(CO)C(OC7OC(C)C(O)C(O)C7O)C(OC7OCC(O)C(O)C7O)C6O)C(C)(C)C5CCC43C)C2C1` (centres undefined), the viability (% of control) in test [1] was 89.9% [at 9.25 µM] (inactive). The viability, % of control in test [2] was 105% [at 9.25 µM] (inactive).

As to `CN(C)Cc1ccc(-c2cnn3c(-c4cccc(NC(=O)c5cccc(C(F)(F)F)c5)c4)ccnc23)cc1`, the results for the Potency in test [1] and in test [2] were 2.91 µM (active) and 3.66 µM (active), respectively.

On to `CC(=O)O[C@@H]1C[C@@H](OC(C)=O)C(C)(C)/C=C/[C@H](C)[C@H](OC(C)=O)[C@@]2(O)C[C@H](C)[C@H](OC(=O)c3ccccc3)[C@@H]2/C=C/1C`, for which the Potency in test [1] is 0.968 µM (active); in test [2] it was 2.73 µM (active).

Take `CC[C@@H]1C[C@]1(NC(=O)[C@@H]1C[C@@H]2CN1C(=O)[C@H](C(C)(C)C)NC(=O)OCC(C)(C)CCCCc1cccc3c1CN(C3)C(=O)O2)C(=O)NS(=O)(=O)C1CC1`: the figures for the Potency in test [1] and in test [2] were 20.6 µM (active) and 18.4 µM (active), respectively.

Consider `C=C(C(=O)O)C1CCC2(C)CCC(O)C(C)(O)C2C1` (centres undefined), for which the Potency entry in test [1] and in test [2] was “inactive” each time.

On to `C[C@@H](Oc1cc(-n2cnc3ccc(OC4CCN(C)CC4)cc32)sc1C(N)=O)c1ccccc1C(F)(F)F`, for which the Potency in test [1] was 0.0184 µM (active); in test [2], 0.0092 µM (active).

For `COC(=O)C12C(=O)C(C)=C(O)C1(C)C(C)=CC1C3(CO)CCC(O)C(C)(C)C3CCC12C` (centres undefined), the Potency entry in test [1] and in test [2] was “inactive” throughout.

`CN(C)C(=O)NC1(c2ccccc2)CCN(CCC[C@]2(c3ccc(Cl)c(Cl)c3)CCCN(C(=O)c3ccccc3)C2)CC1`: the values for the Potency in test [1] and in test [2] were 2.59 µM (active) and 4.11 µM (active), respectively.

On to `COC(=O)C1=CO[C@@H](O[C@@H]2O[C@H](CO)[C@@H](O)[C@H](O)[C@H]2O)[C@@H]2[C@@H](C(=O)OC)[C@@H](O)C(O)[C@H]12` (some centres undefined), for which the Potency entry in test [1] and in test [2] was “inactive” throughout.

`Cc1ncc(NC(=O)c2ccc(CN3CCN(C)CC3)c(C(F)(F)F)c2)cc1Nc1nccc(-c2cccnc2)n1`: the Potency in test [1] was 920 nM (active) and 1.66 µM (active); in test [2], 2.06 µM (active) and 3.32 µM (active).

For the compound `C=CCc1ccc(O[C@@H]2O[C@H](CO)[C@@H](O)[C@H](O)[C@H]2O)c(OC)c1`, the Potency result in test [1] and in test [2] was “inactive” throughout.

For `CCC(C)(O)C(O)C(=O)OCc1ccc(O[C@@H]2O[C@H](CO)[C@@H](O)[C@H](O)[C@H]2O)cc1` (some centres undefined), the Potency entry in test [1] and in test [2] was “inactive” throughout.

As for `C[C@H]1CC[C@H]2[C@@H](C=C[C@@](C)(O)[C@]2(C)C(=O)CCO)C1`, the Potency entry in test [1] and in test [2] was “inactive” in each case.
